# Results reported in PubChem BioAssay (NCATS).
# A number with no mark means an inactive call. Inconclusive results are not listed. Active and inactive are the calls of the source. Unless noted, the call rests on the fitted dose curve.
# How the values were obtained:
# [1] = target: Peroxisome proliferator-activated receptor delta (Homo sapiens) (UniProt Q03181); test: qHTS assay for small molecule agonists of peroxisome proliferator-activated receptor delta signaling (AID 588534); further: potency means the concentration at half of the fitted maximal effect
# How it was run: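 Agonist-mode qHTS; reporter cells, 5 hrs 37 C pre-incubation; compound titration, 18 hrs 37 C; CCF4 dye, 2 hrs RT; fluorescence read. EC50/efficacy via Hill fit.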
# [2] = target: Peroxisome proliferator-activated receptor gamma (Homo sapiens) (UniProt P37231); test: qHTS assay for small molecule antagonists of peroxisome proliferator-activated receptor gamma signaling (AID 588537; active means well fitted inhibition curve with a large enough effect in the signal ratio, with a control signal flat, not every such curve was filed as active; the % refers to the signal ratio; further: potency means the concentration at half of the fitted maximal effect)
# How it was run: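 Fluorescence at 460 and 530 nm (405 nm excitation) reported beta-lactamase cleavage of CCF4 after 2 h room-temperature loading. HEK293 reporter cells in 1% charcoal/dextran-treated FBS had received compound and rosiglitazone for 16 h.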
# [3] = target: Vitamin D3 receptor (Homo sapiens) (UniProt P11473); test: qHTS assay for small molecule agonists of vitamin D receptor signaling (AID 588543); further: potency means the concentration at half of the fitted maximal effect
# How it was run: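 qHTS in agonist mode: compound titrations stimulate a VDR-driven β-lactamase reporter in HEK293T cells over 16 h at 37 °C. Response normalized to 50 nM 1α,25-dihydroxyvitamin D3 = 100%, DMSO = 0%; Hill fitting gives EC50 and maximal response.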
# [4] = target: Thyroid hormone receptor beta (Homo sapiens) (UniProt P10828); test: qHTS assay for small molecule agonists of thyroid hormone receptor beta signaling (AID 588545); further: potency means the concentration at half of the fitted maximal effect
# How it was run: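 HEK 293 TR-UAS-bla; agonist mode; 18 hrs, 37 C; CCF4, ex 405/em 460 and 530 nm; norm. T3 10 nM = 100%, DMSO = 0%; Hill fit → EC50, efficacy.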
# [5] = qHTS assay for small molecule activators of the p53 signaling pathway (AID 651743; active means well fitted activation curve with a large enough effect in the signal ratio, not every such curve was filed as active; the % refers to the signal ratio; further: potency means the concentration at half of the fitted maximal effect); conditions: HCT-116 p53RE-bla, beta-lactamase FRET ratio, 16 h; activation: hits give high values
# How it was run: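 Following 16 hours of compound exposure at 37 C, HCT-116 cells bearing the p53RE-bla reporter were loaded with LiveBLAzer B/G FRET substrate for 2 hours at room temperature and fluorescence intensity was recorded.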
# [6] = qHTS assay for small molecule activators of the nuclear factor-kappa B (NF-kB) signaling pathway (AID 651749; active means well fitted activation curve with a large enough effect in the signal ratio; the % refers to the signal ratio; further: potency means the concentration at half of the fitted maximal effect); conditions: NF-kB-bla ME-180 cells, beta-lactamase FRET ratio, 16 h; activation: hits give high values
# How it was run: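 In this qHTS format, compounds acting as activators increase NF-kB-driven beta-lactamase in ME-180 cells, measured as disrupted FRET after 16 hr exposure at 37C and 5% CO2.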
# [7] = qHTS assay for environmental chemicals that activate the Aryl hydrocarbon Receptor (AhR) signaling pathway (AID 651777; active means well fitted curve in the direction sought with a large enough effect; an effect the other way counts as inactive or inconclusive; further: % of control where 0% means no effect; nearly all actives have a fitted effect of over 15% in size); conditions: 1A2-DRE human hepatoma cells, luciferase, 24 h; activation: hits give high values
# How it was run: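 Human hepatoma 1A2-DRE cells stably carrying a DRE/CYP1A2 promoter–luciferase reporter, 1,200 cells/well, exposed to compound 24 hr at 37 C. Luciferase read by One-Glo luminescence after 30 min at room temperature; increased signal marks AhR activation.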
# [8] = target: Peroxisome proliferator-activated receptor alpha (Homo sapiens) (UniProt Q07869); test: qHTS assay for small molecule agonists of the peroxisome proliferator-activated receptor alpha (PPARalpha) signaling pathway (AID 651778; active means well fitted curve in the direction sought with a large enough effect; an effect the other way counts as inactive or inconclusive; further: % of control where 0% means no effect); conditions: PathHunter PPARalpha complementation, chemiluminescence, 6 h; hits give high values
# How it was run: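 Enzyme-fragment complementation assay in which ligand-bound PPARalpha translocates and forms an active enzyme that generates chemiluminescence. Cells were plated overnight, exposed to compound for 6 hr at 37 C, and then given detection reagent for 60 min at room temperature.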
# [9] = qHTS assay for small molecule agonists of the antioxidant response element (ARE) signaling pathway measured by Nrf2-dependant transcriptional activity - cell viability counter screen (AID 720653; active means well fitted curve in the direction sought with a large enough effect in the repeat runs; an effect the other way counts as inactive or inconclusive; further: on the % scale 0 is the no-effect control and ±100 the full control effect); conditions: ARE-bla HepG2 viability, CellTiter-Glo ATP luminescence, 16 h; max response: hits give low values
# How it was run: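 ARE-bla HepG2 cells treated with compounds for 16 h at 37C; this counter screen measures viability as intracellular ATP by CellTiter-Glo luminescence after 30 min at room temperature.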
# [10] = qHTS assay for cell viability of the p53RE-bla HCT-116 cell line (AID 743292; active means well fitted curve in the direction sought with a large enough effect; an effect the other way counts as inactive or inconclusive; further: on the % scale 0 is the no-effect control and ±100 the full control effect; nearly all actives have a fitted effect of over 55% in size)
# How it was run: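 CellSensor p53RE-bla HCT-116 cells (4,000/well) pre-incubated 5 h at 37 C, then exposed to compounds in DMSO for 16 h at 37 C. Viability read as ATP content by CellTiter-Glo luminescence after 30 min at room temperature.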
# [11] = target: Nuclear receptor subfamily 1 group I member 2 (Rattus norvegicus) (UniProt Q9R1A7); test: qHTS assay for small molecule activators of the rat pregnane X receptor (rPXR) signaling pathway (AID 651751; call rule not given here; further: 0% is about no effect); conditions: rPXR reporter cells, luciferase (One-Glo), 24 h
# [12] = qHTS assay for small molecule activators of the human pregnane X receptor (PXR) signaling pathway (AID 720659; call rule not given here; further: 0% is about no effect)
# [13] = tested on: HEK293T; test: qHTS assay to identify novel small-molecules to repurpose for Merkel cell carcinoma treatment (AID 1296009; active means well fitted curve in the direction sought with a large enough effect; an effect the other way counts as inactive or inconclusive; further: nearly all actives have a fitted effect of over 60% in size); conditions: MCC and control cell lines, CellTiter-Glo viability, 72 h; at 44.8 µM (top of the series) unless noted
# How it was run: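 Dose-response viability screen; 72 hr exposure at 37 degree celsius; CellTiter-Glo added, 10 min room temperature, luminescence read; RLUs scaled between no-cell and DMSO wells.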
# [14] = Confirmatory qHTS to identify inhibitors of SARS-CoV-2 cell entry (AID 1645844); further: potency means the concentration at half of the fitted maximal effect; nearly all actives have a fitted effect of over 45% in size
# How it was run: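 HEK293-ACE2, overnight seeding; cpd 1 h, 37C/5% CO2; + SARS-CoV-2-S MLV PP (Wuhan-Hu-1, ΔC19); 48 h; Bright-Glo luminescence. Data normalised to S PP and bald PP wells.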
# [15] = VSVG counterscreen qHTS to identify inhibitors of SARS-CoV-2 cell entry (AID 1645847); further: potency means the concentration at half of the fitted maximal effect; nearly all actives have a fitted effect of over 65% in size
# How it was run: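 Counterscreen using VSV-G (not spike) pseudotyped MLV particles on ACE2-expressing Expi293F cells after 1 h compound preincubation; infection ran 48 h at 37 °C. Data normalized to VSV-G PP and bald-PP wells.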
# [16] = NCATS anti-infectives library activity on the primary C. elegans qHTS viability assay (AID 1745855); further: potency means the concentration at half of the fitted maximal effect
# How it was run: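 GFP read-out by 488 nm laser cytometry at day 0, 3 and 7, gated on object perimeter, area and peak intensity, scored viability of PE254-GFP-FLuc worms exposed to compound in S medium with bacterial capsules at 21 °C.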
# Sequence of Vitamin D3 receptor (Homo sapiens) (P11473 whole entry, looked up): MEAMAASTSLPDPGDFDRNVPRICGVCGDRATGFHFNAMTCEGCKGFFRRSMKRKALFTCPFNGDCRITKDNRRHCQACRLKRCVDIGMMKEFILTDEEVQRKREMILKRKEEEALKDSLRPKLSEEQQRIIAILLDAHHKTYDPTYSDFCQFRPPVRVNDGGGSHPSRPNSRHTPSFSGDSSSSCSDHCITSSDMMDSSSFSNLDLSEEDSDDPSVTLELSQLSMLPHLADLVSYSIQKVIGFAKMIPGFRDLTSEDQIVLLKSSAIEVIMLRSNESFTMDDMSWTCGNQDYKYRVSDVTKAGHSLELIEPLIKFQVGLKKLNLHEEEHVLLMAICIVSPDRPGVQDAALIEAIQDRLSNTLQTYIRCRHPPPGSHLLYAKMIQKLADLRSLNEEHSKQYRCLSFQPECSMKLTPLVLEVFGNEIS
# Sequence of Thyroid hormone receptor beta (Homo sapiens) (P10828 whole entry, looked up): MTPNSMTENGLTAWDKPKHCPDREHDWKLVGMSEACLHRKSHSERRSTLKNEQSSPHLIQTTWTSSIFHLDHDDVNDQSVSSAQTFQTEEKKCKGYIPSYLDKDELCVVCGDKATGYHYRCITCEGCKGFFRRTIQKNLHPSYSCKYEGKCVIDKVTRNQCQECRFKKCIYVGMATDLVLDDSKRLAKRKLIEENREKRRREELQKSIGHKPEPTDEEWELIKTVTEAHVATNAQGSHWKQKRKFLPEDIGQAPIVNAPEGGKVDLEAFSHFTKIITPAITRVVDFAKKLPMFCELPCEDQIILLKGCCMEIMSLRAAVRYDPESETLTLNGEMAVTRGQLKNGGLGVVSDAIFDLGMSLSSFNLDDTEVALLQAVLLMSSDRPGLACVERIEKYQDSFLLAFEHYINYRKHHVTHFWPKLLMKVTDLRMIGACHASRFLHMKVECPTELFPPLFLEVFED
# Sequence of Peroxisome proliferator-activated receptor delta (Homo sapiens) (Q03181 whole entry, looked up): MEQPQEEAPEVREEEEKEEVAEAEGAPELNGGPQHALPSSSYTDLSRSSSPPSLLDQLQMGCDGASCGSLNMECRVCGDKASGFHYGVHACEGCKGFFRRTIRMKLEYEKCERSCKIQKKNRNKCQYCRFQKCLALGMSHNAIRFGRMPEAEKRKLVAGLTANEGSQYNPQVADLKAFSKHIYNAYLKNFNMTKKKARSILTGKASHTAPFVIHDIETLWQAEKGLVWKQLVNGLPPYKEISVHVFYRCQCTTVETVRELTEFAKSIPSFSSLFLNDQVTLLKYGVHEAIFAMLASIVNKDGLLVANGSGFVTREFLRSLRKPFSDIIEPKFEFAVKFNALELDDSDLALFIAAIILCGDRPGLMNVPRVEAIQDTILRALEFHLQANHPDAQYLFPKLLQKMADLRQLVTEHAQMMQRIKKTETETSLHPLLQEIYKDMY
# Sequence of Peroxisome proliferator-activated receptor gamma (Homo sapiens) (P37231 whole entry, looked up): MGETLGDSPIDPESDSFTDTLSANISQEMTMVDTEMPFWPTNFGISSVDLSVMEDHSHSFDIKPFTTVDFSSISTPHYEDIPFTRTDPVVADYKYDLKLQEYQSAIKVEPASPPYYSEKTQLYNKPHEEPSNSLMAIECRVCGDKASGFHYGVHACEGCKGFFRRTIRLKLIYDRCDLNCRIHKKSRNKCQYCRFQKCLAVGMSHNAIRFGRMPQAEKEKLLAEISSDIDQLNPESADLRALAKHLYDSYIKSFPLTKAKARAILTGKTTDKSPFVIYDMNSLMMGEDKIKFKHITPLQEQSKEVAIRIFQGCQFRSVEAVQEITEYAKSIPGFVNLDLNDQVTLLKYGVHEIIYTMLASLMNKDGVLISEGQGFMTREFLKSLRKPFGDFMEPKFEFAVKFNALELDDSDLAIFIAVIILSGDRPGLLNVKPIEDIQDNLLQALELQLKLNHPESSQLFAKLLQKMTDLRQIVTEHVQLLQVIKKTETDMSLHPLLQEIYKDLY
# Sequence of Nuclear receptor subfamily 1 group I member 2 (Rattus norvegicus) (Q9R1A7 whole entry, looked up): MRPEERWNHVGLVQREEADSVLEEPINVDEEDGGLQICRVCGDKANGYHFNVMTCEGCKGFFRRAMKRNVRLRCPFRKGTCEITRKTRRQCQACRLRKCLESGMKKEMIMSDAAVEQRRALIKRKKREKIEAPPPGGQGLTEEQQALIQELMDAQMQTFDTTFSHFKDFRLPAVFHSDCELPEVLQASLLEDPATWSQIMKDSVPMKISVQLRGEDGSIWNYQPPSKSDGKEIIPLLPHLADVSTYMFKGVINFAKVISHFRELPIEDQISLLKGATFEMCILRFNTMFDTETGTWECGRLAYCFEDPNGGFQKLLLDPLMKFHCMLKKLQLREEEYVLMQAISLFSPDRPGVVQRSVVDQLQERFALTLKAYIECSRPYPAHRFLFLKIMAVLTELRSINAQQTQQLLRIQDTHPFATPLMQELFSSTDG
# Sequence of Peroxisome proliferator-activated receptor alpha (Homo sapiens) (Q07869 whole entry, looked up, the tested form may be a part): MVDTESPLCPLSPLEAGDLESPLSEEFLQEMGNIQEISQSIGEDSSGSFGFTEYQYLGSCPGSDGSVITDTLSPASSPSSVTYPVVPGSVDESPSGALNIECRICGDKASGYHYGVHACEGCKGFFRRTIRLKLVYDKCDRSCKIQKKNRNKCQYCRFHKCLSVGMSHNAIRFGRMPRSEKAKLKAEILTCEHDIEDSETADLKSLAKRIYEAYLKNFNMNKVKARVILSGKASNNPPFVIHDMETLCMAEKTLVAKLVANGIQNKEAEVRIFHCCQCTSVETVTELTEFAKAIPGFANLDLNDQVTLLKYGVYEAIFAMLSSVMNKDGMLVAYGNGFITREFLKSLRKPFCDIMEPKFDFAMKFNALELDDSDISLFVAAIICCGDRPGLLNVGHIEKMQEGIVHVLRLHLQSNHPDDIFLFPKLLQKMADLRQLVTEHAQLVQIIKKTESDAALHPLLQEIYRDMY
compound,measurement,setting,value
C[C@@H]1Cc2c(Cl)cc(C(=O)N[C@@H](Cc3ccccc3)C(=O)O)c(O)c2C(=O)O1,Potency,[1],39.8 µM (active)
same,Potency,[2],2 µM (active)
same,Potency,[3],44.7 µM (active)
same,Potency,[4],44.7 µM (active)
same,Potency,[5],0.891 µM (active)
same,Potency,[6],44.7 µM (active)
same,activation,[7],8.7%
same,max response,[8],-0.744%
same,max response,[9],9.38%
same,outcome,[10],inactive
same,max response,[11],-12%
same,outcome,[12],inactive
CN(CC[C@H](N)CC(=O)N[C@H]1C=C[C@@H](n2ccc(N)nc2=O)O[C@@H]1C(=O)O)C(=N)N,outcome,[13],inactive [at 9.27 µM]
C/C(=C\c1csc(C)n1)[C@@H]1C[C@@H]2O[C@@H]2CCC[C@H](C)[C@H](O)[C@@H](C)C(=O)C(C)(C)[C@@H](O)CC(=O)O1,Potency,[14],0.121 µM (active)
same,Potency,[15],0.0541 µM (active)
CC[C@H]1/C=C\C=C/C[C@@H](C)[C@H](O)[C@@](C)(O)C(=O)[C@@H](C)[C@H](O)[C@@H](C)C(=O)[C@@H](C)[C@H](O)[C@@H](C)/C=C\C(=O)O[C@@H]2[C@H](C)[C@H](CC1)O[C@]1(CC[C@H](C)[C@H](C[C@@H](C)O)O1)[C@H]2C,Potency,[16],5.78 µM (active)
